Screens: PubChem BioAssay, National Center for Advancing Translational Sciences (NCATS)
Hits are enriched below; roughly 18% of the tested compounds scored in any of these assays.
CtBP-E1A blk = blocks the CtBP interaction with E1A | AlphaScreen GST-E1A/His-CtBP binding, 1536-well; stronger effect = lower value | hit rate 0.49% among 340,000 | AID 651724 | activity change, % (concentration not given with the values); in the data active = activity change below about -65%; inconclusive = mostly about -30% to -63%
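Homogeneous bead-based format: GST-tagged E1A captured on glutathione donor beads, His-tagged CtBP on nickel acceptor beads; compounds precede bead addition by 2 h at 37 °C.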
TDP1 cell CPT = growth inhibition of DT40 Tdp1-/-;hTDP1 cells with camptothecin (screen for TDP1 inhibitors) | chicken DT40 Tdp1-/-;hTDP1 cells + 20 nM CPT, ATP luminescence, 48 h | Potency, µM (series often up to 46.2 µM), for inactives: at the top dose activity change, negative = growth inhibition, most hits filed as inhibitors | hit rate 12% among 420,000; also: potency is read from the fitted curve at half-maximal effect; nearly all actives have a fitted effect of over 55% in size
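Chicken DT40 Tdp1-/- cells complemented with human TDP1, 400 cells/well, exposed to compounds plus 20 nM camptothecin for at least 48 h at 37 C; viability read as ATP content by CellTiter-Glo luminescence.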
Six1-Eya2 inh = blocks human Six1 binding to Eya2; Q15475+O00167; AlphaScreen GST-Six1/His-Eya2 binding, biochemical; stronger effect = lower value; activity change, % (no concentration beside the values); hit rate 0.56% among 360,000; AID 651725; in the data active = activity change below about -65%; inconclusive = mostly about -30% to -63%
Target sequence (O00167 whole entry, looked up): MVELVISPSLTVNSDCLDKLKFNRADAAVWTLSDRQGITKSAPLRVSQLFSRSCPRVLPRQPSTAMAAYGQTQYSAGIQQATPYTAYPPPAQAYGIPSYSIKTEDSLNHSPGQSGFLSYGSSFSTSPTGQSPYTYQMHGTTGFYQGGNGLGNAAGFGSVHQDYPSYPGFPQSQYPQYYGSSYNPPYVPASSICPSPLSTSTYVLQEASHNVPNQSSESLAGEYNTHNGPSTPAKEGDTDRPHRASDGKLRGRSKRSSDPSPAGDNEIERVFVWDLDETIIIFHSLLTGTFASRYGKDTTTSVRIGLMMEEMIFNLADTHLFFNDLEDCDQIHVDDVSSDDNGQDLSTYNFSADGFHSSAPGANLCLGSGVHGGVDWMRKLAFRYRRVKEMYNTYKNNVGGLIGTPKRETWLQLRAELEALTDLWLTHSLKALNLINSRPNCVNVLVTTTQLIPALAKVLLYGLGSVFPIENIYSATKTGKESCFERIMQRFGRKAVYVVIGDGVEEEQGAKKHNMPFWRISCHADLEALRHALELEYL
Target sequence (Q15475 whole entry, looked up): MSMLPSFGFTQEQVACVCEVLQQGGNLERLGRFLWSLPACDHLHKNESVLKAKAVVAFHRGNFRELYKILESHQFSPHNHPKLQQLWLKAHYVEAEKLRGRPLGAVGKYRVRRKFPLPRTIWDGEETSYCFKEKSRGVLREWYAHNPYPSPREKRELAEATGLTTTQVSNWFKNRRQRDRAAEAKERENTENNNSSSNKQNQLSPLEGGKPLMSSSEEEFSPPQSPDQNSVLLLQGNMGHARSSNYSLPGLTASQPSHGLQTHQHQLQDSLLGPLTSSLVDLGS
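AlphaScreen luminescence read after one hour at 37 °C in darkness. Pin-transferred compounds met GST-Six1 and His-Eya2 protein (5X stock 250 nM/500 nM) plus glutathione donor and Ni-chelate acceptor beads (5X, 50 ug/mL).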
TDP1 inh = blocks human tyrosyl-DNA phosphodiesterase 1; recombinant TDP1, AlphaScreen DNA substrate cleavage; Potency, µM (top dose mostly 130 µM), for the others: at the highest dose activity change, negative = inhibition, usual class: inhibitors; hit rate 0.28% among 350,000; AID 485290; also: potency is read from the fitted curve at half-maximal effect; nearly all actives have a fitted effect of over 40% in size
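E. coli-derived human Tdp1, 1 nM final. Cpd preinc 15 min RT; substrate 15 nM final, 5 min RT; AS bead mix 10 ug/ml final, 10 min RT. Signal loss = tyrosine-FITC cleavage. No-enzyme wells = max signal.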
TDP1 cell noCPT = qHTS for Inhibitors of human tyrosyl-DNA phosphodiesterase 1 (TDP1): qHTS in cells in absence of CPT. DT40 Tdp1-/- hTDP1 cells, no CPT, ATP luminescence, 48 h. Potency, µM (titrated, usually from 46.2 µM), for inactives: at the highest dose activity change, negative = growth inhibition, most hits filed as inhibitors. hit rate 15% among 420,000. AID 686978, 2013; also: potency is read from the fitted curve at half-maximal effect; nearly all actives have a fitted effect of over 55% in size
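Seeded 400 DT40-hTDP1 cells/well (vehicle DMSO, no 20 nM CPT); pinned compounds; ≥48 hr at 37 °C; CellTiter-Glo luminescence as viability measure.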
IL1B secr inh = inhibitors of inflammasome signaling (IL-1 beta secretion); THP-1 LPS/ATP IL-1B secretion, AlphaLISA, 16 h; stronger effect = lower value; activity change, % at 57.5 µM; hit rate 4.7% among 360,000; in the data active = activity change below about -50%; inconclusive = mostly about -30% to -49%
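THP-1 cells pretreated 1 hr with compounds (up to 57.5 uM final), then stimulated with LPS (250 ng/mL final) plus ATP (1.25 mM final); secreted IL-1B measured by AlphaLISA after 16 hr, decreased signal indicating inhibition.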
Numbers without * were called inactive; ? = inconclusive; . = no result given; ! = a repeat was not active; [ ] = remark or other dose. Unless noted, calls follow the shape of the dose curve; as a rule, active = well fitted curve in the direction sought with a large enough effect; inconclusive = small, poorly fitted or top-dose-only effect, or another doubt; inactive = no such curve, though single readings can be large; an effect the other way counts as inactive or inconclusive. % is scaled to controls: 0 for no effect and ±100 for the full control effect.

SMILES | CtBP-E1A blk | TDP1 cell CPT | Six1-Eya2 inh | TDP1 inh | TDP1 cell noCPT | IL1B secr inh
Cc1ccccc1OCC(=O)N/N=C/c1ccncc1 | -9 | 2% | -14 | 5% | 11% | 21
CC(C)=CCN1CCN(Cc2cn(C(C)C)c3ccccc23)CC1CCO (stereo not given) | . | 18µM* | 0 | . | 23µM* | -4
COc1cccc(NC(=O)CC(C)=O)c1 | -9 | -7% | 5 | 6% | -16% | -3
C=CCOc1c(/C=N\NC(N)=O)cccc1OC | . | 16% | -5 | 0% | -9% | -4
CCN(CC)S(=O)(=O)c1ccc2nc(NC(=O)c3cccs3)sc2c1 | -1 | ? | -1 | 5% | ? | 23
O=C(C1CCCCC1)N1CCN(c2ccnc3cc(Cl)ccc23)CC1 | 0 | 10µM* | -6 | 7% | 12µM* | ?
Cc1ccccc1-c1cccc([C@@H]2C[C@H]3[C@H](CON3C)CN2C)c1 | 0 | -5% | -3 | . | -22% | 3
CCOC(=O)[C@@H]1[C@H]2COc3ccc(Br)cc3[C@H]2N2C(=O)N(c3ccc(C(F)(F)F)cc3)C(=O)[C@]12C | 2 | ? | 0 | 1% | 12µM* | 7
Oc1ccccc1-c1cc(C(F)(F)F)[nH]n1 | . | . | . | -1% | . | .
CCOc1ccc(-n2c(C)nc3cc(C(=O)NCc4ccc(C)cc4)ccc32)cc1 | . | ? | . | 3% | 16µM* | .
Cc1cc(C)cc(NC(=O)CNC(c2ccccc2)c2ccccc2)c1 | 1 | ? | 0 | . | 10µM* | -6
Cc1cc2c(cc1S(=O)(=O)NCCc1ccc(Cl)cc1)OCC(=O)N2 | -3 | -10% | 1 | . | -14% | 15
COCCNc1nc2c(S(=O)(=O)c3ccc(C)c(C)c3)nnn2c2ccc(Cl)cc12 | . | ? | . | 2% | -17% | .
COc1cccc(-c2csc(Nc3ccc(Oc4ccccc4)cc3)n2)c1 | -7 | ? | -17 | . | ? | -18
CN(Cc1ccccc1)c1ccc(-c2nc(-c3cccnc3)no2)cc1[N+](=O)[O-] | . | -6% | . | -9% | 1% | .
CCC1=Nc2cc(C(=O)NCc3ccco3)ccc2Sc2ccc(Cl)cc21 | 2 | 1.3µM* | -13 | 6% | 1µM* | 29
COc1ccccc1-n1cnnc1SCC(=O)Nc1cc(C(C)(C)C)nn1-c1ccccc1 | 0 | 10µM* | 0 | 6% | 13µM* | -3
Cc1cccc(C(=O)N2CCC(=O)N(C(COCc3ccc(Cl)cc3)Cc3ccccc3)CC2)c1 (stereo not given) | -1 | 21µM* | -7 | 5% | 21µM* | -28
CCOC(=O)N1CCN(C(=O)CSc2nnc(-c3ccc(C)c(C)c3)o2)CC1 | 4 | ? | 1 | 6% | 15µM* | -11
CCCCOc1ccccc1NC(=O)c1scc2c1OCCO2 | -5 | ? | 6 | -2% | ? | -12
COc1cccc(C#Cc2ccc3c(c2)O[C@@H](CN(C)C(=O)c2ccccn2)[C@@H](C)CN([C@H](C)CO)S3(=O)=O)c1 | 2 | ? | -9 | . | ? | -4
O=C(c1cnccn1)N1CCC2(CCCN(c3ccccc3)C2)CC1 | . | -29% | . | . | ? | .
CC(C)(C)c1ccc(-c2nc3cc(NC(=O)c4cccc(Br)c4)ccc3o2)cc1 | . | ? | . | 2%[12.3 µM] | 4.6µM* | .
CCOC(=O)C(CC)Sc1nc2c(c(=O)[nH]c(=O)n2C)n1C/C=C(/C)Cl (stereo not given) | -4 | 7.3µM* | -6 | 2% | 13µM* | 0
CCOC(=O)CCN1C(=O)[C@H]2[C@H]3[C@H](O)[C@H](O)C/C(=N/O[C@@H]4O[C@@H](COC(C)=O)[C@@H](OC(C)=O)[C@@H](OC(C)=O)[C@H]4OC(C)=O)[C@@H]3CC[C@@H]2C1=O | . | . | . | 6%[21 µM] | . | .
SMILES | CtBP-E1A blk | TDP1 cell CPT | Six1-Eya2 inh | TDP1 inh | TDP1 cell noCPT | IL1B secr inh
O=C(COc1cccc2cccnc12)N/N=C/c1cccn1-c1ccc(F)cc1 | -18 | ? | -26 | . | ? | -89*
Cc1ncc2c(c1CNC(=O)c1ccccc1F)CCN(C(=O)c1ccc3c(c1)OCCO3)C2 | . | 0.058µM* | . | . | 0.13µM* | .
CCOc1ccccc1NC(=O)c1c(NCc2sccc2C)sc2c1CCC(C)C2 (stereo not given) | . | 6.5µM* | . | 1% | 6.5µM* | .
CC1CN(C(=O)CCC(=O)NCc2ccccc2)c2cc(Cl)ccc2O1 (stereo not given) | 4 | -20% | 4 | 11% | ? | -25
O=C(O)CCC(=O)NNC(=O)COc1ccc2ccccc2c1Br | . | 0% | -9 | -2% | 5% | 3
CC(=O)Nc1cc(-c2cccc(C(=O)NCCO)c2)cn2c(-c3ccc(F)c(Cl)c3)cnc12 | 0 | 29µM* | -4 | . | 23µM* | 1
Cc1ccc(S(=O)(=O)N2CCCCC2)cc1NC(=O)c1ccco1 | -1 | -12% | -4 | . | -24% | -17
CCCn1nc(NS(=O)(=O)c2ccccc2)c2cc3ccccc3nc21 | 1 | 2% | 0 | -1% | -3% | -3
COc1ccc(Nc2c(-c3cc4ccccc4o3)nc3nc(C)cc(C)n23)cc1 | 0 | ? | -22 | . | ? | 10
Cc1ccc(S(=O)(=O)Nc2ccc3c(c2)CCCN3C(=O)c2cccs2)cc1C | . | 21µM* | . | 6% | 16µM* | .
CC12CC[C@@H]3c4ccc(OS(=O)(=O)O)cc4CC[C@H]3C1CCC2=O (stereo not given in full) | . | . | . | 9%[21 µM] | . | .
COc1ccc(CNC(=O)Cn2c(=O)oc3cc(S(=O)(=O)N4CCC(C)CC4)ccc32)cc1 | . | 8.2µM* | . | 4% | 8.2µM* | .
CCOc1ccccc1N=C1SCC(C)N1C(=O)C1CCN(c2ncnc3sc(C)c(C)c23)CC1 (stereo not given) | -6 | 21µM* | -10 | . | 15µM* | 0
COc1cccc(NC(=O)C(C)N2C(=O)c3ccccc3S2(=O)=O)c1 (stereo not given) | 2 | 15% | -2 | . | 3% | 5
CC(C)N(Cc1nccn1C)C(=O)c1ccc2oc(Cc3ccccc3)nc2c1 | 2 | 21µM* | -2 | . | ? | 25
Nc1ccc(-c2cc(-c3ccc(N)cc3)nc(-c3ccccc3)n2)cc1 | 0 | -9% | 24 | 5% | -12% | -6
CC(=O)N1Cc2ccccc2CC1C(=O)N1CCN(c2ccccc2)CC1 (stereo not given) | 1 | -1% | -1 | 4% | -14% | -1
